Assay outcomes as filed in PubChem.
Compounds with a hit are over-represented: about 1.4% of the library has one in this group of screens.
VLA-4 agonist: allosterically activates the human VLA-4 integrin; Jurkat cells, LDV-FITC binding, flow cytometry; 24,000 tested, under 10 active; activation, % at 10 µM (by protocol);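 active = fluorescent ligand binding to cells raised by more than 40% of the manganese-induced maximum; inconclusive = compound's own fluorescence above 85% of the ligand control signal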
Target sequence (P13612 whole entry, looked up): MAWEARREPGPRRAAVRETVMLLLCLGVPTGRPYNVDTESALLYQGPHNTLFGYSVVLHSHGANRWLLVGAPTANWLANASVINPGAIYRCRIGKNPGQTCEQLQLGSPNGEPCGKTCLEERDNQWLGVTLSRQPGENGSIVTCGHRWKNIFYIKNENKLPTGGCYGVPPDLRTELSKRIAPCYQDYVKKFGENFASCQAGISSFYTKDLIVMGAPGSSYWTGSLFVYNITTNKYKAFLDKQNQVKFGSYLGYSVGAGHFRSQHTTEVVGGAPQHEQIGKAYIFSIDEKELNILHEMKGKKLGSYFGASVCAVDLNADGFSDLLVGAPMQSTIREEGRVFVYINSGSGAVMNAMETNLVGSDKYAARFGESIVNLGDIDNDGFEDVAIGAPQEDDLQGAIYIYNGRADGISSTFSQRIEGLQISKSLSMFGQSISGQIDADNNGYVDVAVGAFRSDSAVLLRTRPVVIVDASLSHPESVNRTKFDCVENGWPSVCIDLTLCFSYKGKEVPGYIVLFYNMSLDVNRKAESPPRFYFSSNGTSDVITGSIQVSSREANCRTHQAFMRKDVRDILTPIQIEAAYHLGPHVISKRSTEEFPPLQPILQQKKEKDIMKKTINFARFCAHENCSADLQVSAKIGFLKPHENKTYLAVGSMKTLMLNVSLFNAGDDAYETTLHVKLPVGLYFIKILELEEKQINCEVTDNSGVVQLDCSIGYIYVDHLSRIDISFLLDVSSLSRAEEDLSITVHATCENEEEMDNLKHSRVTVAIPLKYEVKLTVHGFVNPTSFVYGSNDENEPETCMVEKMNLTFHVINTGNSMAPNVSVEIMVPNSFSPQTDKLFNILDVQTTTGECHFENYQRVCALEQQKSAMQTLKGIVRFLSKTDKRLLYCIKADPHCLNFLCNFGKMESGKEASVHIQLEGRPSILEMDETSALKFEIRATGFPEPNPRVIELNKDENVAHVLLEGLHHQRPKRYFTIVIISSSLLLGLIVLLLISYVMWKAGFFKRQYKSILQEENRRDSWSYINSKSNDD
Jurkat autofluor: counter-screen for VLA-4 integrin: compound autofluorescence in Jurkat cells. flow cytometry; active compounds read high; 1 = vehicle-only cell background. fluorescence ratio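 (tested at 10 µM compound in the well)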. 0.61% of 24,000 active. AID 576;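 active = fluorescence ratio above 2.44, which is 1 plus 3 SD of all ratios; inconclusive = signal too bright to measure linearly, ratio around 10 or more; inactive = fluorescence ratio below 2.44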;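 also: green fluorescence of cells measured with 488 nm excitation and 530 nm emission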
FPRL1 binder: binds the human formylpeptide receptor-like-1 FPRL1. FPRL1-expressing cells, fluorescent ligand binding inhibition, flow cytometry. inhibition, % (no concentration beside the values). 0.3% of 24,000 active
FPR binder: ligands of human FPR, also counter-screen for FPRL1 ligands; P21462; FPR-expressing cells, fluorescent ligand binding, flow cytometry; inhibition, % (test concentration not listed); 0.74% of 24,000 active
VLA-4 antagonist: inhibition of LDV-FITC ligand binding to human VLA-4 integrin; P13612; Jurkat cells, LDV-FITC binding with Mn2+, flow cytometry; 100% = Mn2+-driven binding gain fully reversed; inhibition, % at 10 µM (by protocol); 0.2% of 24,000 active; AID 529;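 active = inhibition above 50%; inconclusive = compound itself fluorescent, judged against control cell fluorescence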
Of the large screens only hits and unclear results are named; the others gave an inactive call. Rule as the data show it, unless noted: active = inhibition above about 30%; inconclusive = no clear call, values can overlap the other calls; inactive = below that.

CCOc1ccc(C2C(C(=O)c3cccs3)=C(O)C(=O)N2CCCn2ccnc2)cc1 (stereo unspecified)	FPR binder 30.3 (no result: VLA-4 agonist, Jurkat autofluor, VLA-4 antagonist)
COc1ccc(NC(=O)C(c2ccc(C)cc2)N(C)C(=O)c2cnccn2)cc1 (stereo unspecified)	FPRL1 binder 38.3
O=S(=O)(NCCc1ccccn1)c1cccs1	none
CC1(C(=O)NCc2cccnc2)CCC(=O)N1Cc1cccs1 (stereo unspecified)	none
COc1ccc2c(C(=O)CN(C)C3CCCCC3)c[nH]c2c1	VLA-4 agonist inconclusive, Jurkat autofluor 6.7, VLA-4 antagonist inconclusive
COc1cccc(C2C(C(=O)c3cccs3)=C(O)C(=O)N2c2cc(C)on2)c1 (stereo unspecified)	none (no result: VLA-4 agonist, Jurkat autofluor, VLA-4 antagonist)
N#CC1=C(N)SC(N)=C(C#N)C1CCc1ccccc1	VLA-4 agonist inconclusive, Jurkat autofluor 2.87, VLA-4 antagonist inconclusive
CCCOc1ccc(C2C(C(=O)c3ccc(C)o3)=C(O)C(=O)N2Cc2cccnc2)cc1 (stereo unspecified)	FPR binder 52.2
COc1ccc(C2C(C(=O)c3ccco3)=C(O)C(=O)N2CCc2ccccc2)cc1OC (stereo unspecified)	FPR binder 80.3 (no result: VLA-4 agonist, Jurkat autofluor, VLA-4 antagonist)
CCOc1ccc(/C(O)=C2\C(=O)C(=O)N(CCOCCO)C2c2ccccc2OC)cc1 (stereo unspecified)	none (no result: VLA-4 agonist, Jurkat autofluor, VLA-4 antagonist)
CCOC(=O)CSc1nnc(CNC(=O)c2ccc(OC)cc2)n1C1CCCCC1	none
COc1ccc(OC)c(S(=O)(=O)N2CCN(c3c(C)cccc3C)CC2)c1	none
COc1ccc(C2C(C(=O)c3ccco3)=C(O)C(=O)N2CCOCCO)cc1OC (stereo unspecified)	none (no result: VLA-4 agonist, Jurkat autofluor, VLA-4 antagonist)
COc1cc(C2C(C(=O)c3cccs3)=C(O)C(=O)N2Cc2ccco2)cc(OC)c1OC (stereo unspecified)	FPR binder 82.7 (no result: VLA-4 agonist, Jurkat autofluor, VLA-4 antagonist)
CCOC(=O)C(CC)Sc1nc(-c2ccc(OC)cc2)nc2c1c(=O)n(C)c(=O)n2C (stereo unspecified)	none
COc1cccc(C2C(C(=O)c3cc4ccccc4o3)=C(O)C(=O)N2c2cc(C)on2)c1OC (stereo unspecified)	FPR binder 53.9 (no result: VLA-4 agonist, Jurkat autofluor, VLA-4 antagonist)
Cc1ccc(C(=O)C2=C(O)C(=O)N(CCCn3ccnc3)C2c2ccc(OC(C)C)cc2)o1 (stereo unspecified)	FPR binder 65.2 (no result: VLA-4 agonist, Jurkat autofluor, VLA-4 antagonist)
C/C(=N\n1nnnc1Nc1ccccc1)c1ccc(N)cc1	none
Cc1noc(C)c1CSc1nnc2scc(-c3ccc(Cl)cc3)n12	none
COC(=O)c1ccc(C2/C(=C(/O)c3ccc(OC)cc3)C(=O)C(=O)N2Cc2ccco2)cc1 (stereo unspecified)	FPR binder 37.6 (no result: VLA-4 agonist, Jurkat autofluor, VLA-4 antagonist)
Cc1cccc(-n2nc3c(c2NC(=O)c2ccc(Br)o2)CSC3)c1	none
O=C(C1=C(O)C(=O)N(CC2CCCO2)C1c1cccnc1)c1ccco1 (stereo unspecified)	FPR binder 38.7 (no result: VLA-4 agonist, Jurkat autofluor, VLA-4 antagonist)
COc1cccc(C2C(C(=O)c3ccc(C)o3)=C(O)C(=O)N2CCCN(C)C)c1 (stereo unspecified)	none
COc1ccc(OC)c(C2C(C(=O)c3cccs3)=C(O)C(=O)N2c2cc(C)on2)c1 (stereo unspecified)	FPR binder 56.2 (no result: VLA-4 agonist, Jurkat autofluor, VLA-4 antagonist)
O=C(C1=C(O)C(=O)N(Cc2ccco2)C1c1cccnc1)c1cc2ccccc2o1 (stereo unspecified)	none (no result: VLA-4 agonist, Jurkat autofluor, VLA-4 antagonist)
N#CC1=C(N)OC2=C(CCC/C2=C/c2ccoc2)C1c1ccoc1 (stereo unspecified)	Jurkat autofluor 2.47
COc1ccc(/C(O)=C2/C(=O)C(=O)N(CCN3CCOCC3)C2c2ccc(C)cc2)cc1 (stereo unspecified)	FPRL1 binder 30.9 (no result: VLA-4 agonist, Jurkat autofluor, VLA-4 antagonist)
O=C(CN1CCOc2ccccc21)N1CCCC1	none
COc1ccc(C2C(C(=O)c3ccco3)=C(O)C(=O)N2Cc2cccnc2)cc1OC (stereo unspecified)	FPR binder 38.1 (no result: VLA-4 agonist, Jurkat autofluor, VLA-4 antagonist)
C=CCOc1ccc(C2C(C(=O)c3ccco3)=C(O)C(=O)N2Cc2cccnc2)cc1 (stereo unspecified)	none
CCn1c(=O)cc(OCC(=O)Nc2ccc(Cl)cn2)c2ccccc21	none
CN(C)c1ccc(/C=c2\sc3nc(-c4ccccc4)nn3c2=O)cc1	VLA-4 agonist inconclusive, Jurkat autofluor 8.23, VLA-4 antagonist inconclusive (no result: FPRL1 binder, FPR binder)
CC(NC(=O)Cc1ccc(F)cc1)C(c1cccs1)N1CCN(C)CC1 (stereo unspecified)	none
C=CCOc1ccc(/C(O)=C2/C(=O)C(=O)N(CCN3CCOCC3)C2c2ccc(C)cc2)cc1 (stereo unspecified)	none (no result: VLA-4 agonist, Jurkat autofluor, VLA-4 antagonist)
Cc1nc(C)c(C(=O)C2=C(O)C(=O)N(CCCn3ccnc3)C2c2ccccc2)s1 (stereo unspecified)	none
O=C(C1=C(O)C(=O)N(Cc2ccccc2)C1c1ccncc1)c1ccco1 (stereo unspecified)	FPR binder 31.7
CCOC(=O)CC(C#N)c1cn(C)c2ccccc12 (stereo unspecified)	VLA-4 agonist inconclusive, Jurkat autofluor 2.78, VLA-4 antagonist inconclusive
CCOc1ccc(C2C(C(=O)c3ccco3)=C(O)C(=O)N2Cc2cccnc2)cc1 (stereo unspecified)	FPR binder 49.6 (no result: VLA-4 agonist, Jurkat autofluor, VLA-4 antagonist)
COc1cccc2cc(C(=O)C3=C(O)C(=O)N(Cc4ccco4)C3c3cccnc3)oc12 (stereo unspecified)	FPR binder 34.1 (no result: VLA-4 agonist, Jurkat autofluor, VLA-4 antagonist)
CCOc1ccc(C2C(C(=O)c3ccco3)=C(O)C(=O)N2CCCn2ccnc2)cc1 (stereo unspecified)	FPR binder 70.3 (no result: VLA-4 agonist, Jurkat autofluor, VLA-4 antagonist)
CC(=O)Nc1cccc(C(=O)Oc2cccc(C)c2)c1O	VLA-4 antagonist 61.0
c1cncc(-c2nc3ccccc3o2)c1	VLA-4 agonist inconclusive, Jurkat autofluor 9.82, FPRL1 binder inconclusive, FPR binder inconclusive, VLA-4 antagonist inconclusive
COc1cccc(/C(O)=C2/C(=O)C(=O)N(Cc3cccnc3)C2c2ccco2)c1 (stereo unspecified)	FPR binder 33.8 (no result: VLA-4 agonist, Jurkat autofluor, VLA-4 antagonist)
COCCN1C(=O)C(O)=C(C(=O)c2cccs2)C1c1ccccc1 (stereo unspecified)	FPR binder 59.8 (no result: VLA-4 agonist, Jurkat autofluor, VLA-4 antagonist)
CCOc1ccc(C(=O)CN2CCN(S(=O)(=O)c3ccc(OC)cc3)CC2)cc1	none
O=C(Nc1ccccc1C(=O)N1CCN(c2ccccc2)CC1)c1ccco1	none
O=S(=O)(Nc1cccc2ncccc12)c1cccs1	VLA-4 agonist inconclusive, FPRL1 binder 39.2
CN1CCc2nc(SCC(=O)Nc3ccc(F)cc3)c(C#N)cc2C1	none
Cc1nnc(N2C(=O)C(O)=C(C(=O)c3ccco3)C2c2ccc(F)cc2)s1 (stereo unspecified)	none
Cc1c(CCC#N)c(N2CCN(C3CCCCC3)CC2)n2c(nc3ccccc32)c1C#N	VLA-4 agonist inconclusive, Jurkat autofluor 8.58, VLA-4 antagonist inconclusive
COc1ccc(/C(O)=C2/C(=O)C(=O)N(Cc3ccco3)C2c2cccs2)cc1 (stereo unspecified)	none (no result: VLA-4 agonist, Jurkat autofluor, VLA-4 antagonist)
Cc1cc(N2CCN(C3CCCC3)CC2)n2c(nc3ccccc32)c1C#N	none
